Measurements reported in PubChem BioAssay (Tox21).
The source made the active and inactive calls. Unless noted, the call rests on the fitted dose curve; in most records, active means well fitted curve in the direction sought with a large enough effect in the repeat runs; inconclusive means weak or mixed curves; inactive means flat fitted curve, though single readings scatter. Positions of bridges follow the written chain, without caps; N, C: chain ends. Non-standard residues stand in square brackets, D forms with d. Residues, ends and D or L forms follow the SMILES beside them. *: point of attachment. X2 = CC[C@H](C)CCCCC(=O)*; Dab = NCC[C@H](N)C(=O)O

Tests used:
[1] = qHTS assay to test for compound auto fluorescence at 535 nm (green) in HEK293 cells (AID 720680)
[2] = qHTS assay to test for compound auto fluorescence at 460 nm (blue) in HEK293 cell free culture (AID 720681)
How it was run: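 Blue fluorescence (Ex 405/Em 460 nm, triamterene-equivalent) was read immediately after pin transfer of compound or DMSO into medium (DMEM, 10% FBS) without cells.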

[3] = qHTS assay to test for compound auto fluorescence at 535 nm (green) in HEK293 cell free culture (AID 720682)
How it was run: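 Each library compound, or DMSO control, is added by pintool to medium alone, comprising DMEM and 10% FBS. Emission at 535 nm following 485 nm excitation is quantified against fluorescein.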

[4] = qHTS assay to test for compound auto fluorescence at 590 nm (red) in HEK293 cell free culture (AID 720683)
How it was run: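 Red-channel autofluorescence of compounds in culture medium (DMEM, 10% FBS), no cells, measured at 540/590 nm. Rose Bengal sodium is the reference fluorophore for equivalence.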

[5] = qHTS assay to test for compound auto fluorescence at 590 nm (red) in HepG2 cell free culture (AID 720684)
How it was run: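 Cell-free; medium MEM + 10% FBS; compound or DMSO added by pintool; read Ex 540/Em 590 nm; Rose Bengal sodium as red reference fluorophore.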

[6] = qHTS assay to test for compound auto fluorescence at 460 nm (blue) in HepG2 cell free culture (AID 720685)
How it was run: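 Cell-free plates of MEM plus 10% FBS received 23 nL compound or DMSO vehicle; blue-channel (405/460 nm) intensity scored against triamterene as reference fluorophore.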

[7] = qHTS assay to test for compound auto fluorescence at 535 nm (green) in HepG2 cell free culture (AID 720686)
[8] = qHTS assay to test for compound auto fluorescence at 460 nm (blue) in HepG2 cells (AID 720687)
How it was run: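 Blue-channel autofluorescence (Ex/Em 405/460 nm, triamterene-equivalent) was measured after 1 hr compound exposure at 37 C, 5% CO2. Cells were HepG2, plated overnight at 37 C in MEM plus 10% FBS.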

[9] = biological target: Glucocorticoid receptor (Homo sapiens) (UniProt P04150); assay: qHTS assay to identify small molecule agonists of the glucocorticoid receptor (GR) signaling pathway (AID 720691; active means well fitted activation curve with a large enough effect in the signal ratio in the repeat runs, not every such curve was filed as active; inconclusive means weak or mixed curves, or effect the other way; inactive means no such curve, though single readings can be large or run the other way; the % refers to the signal ratio; further: potency means the concentration at half of the fitted maximal effect); settings: GR-bla HeLa, beta-lactamase reporter ratio, 18 h; activation: at 62.4 µM (top of the series)
How it was run: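 HeLa GR-bla reporter line; cells pre-incubated 4 h, compound in DMSO 18 h at 37 C; LiveBLAzer B/G FRET substrate 2 h RT; fluorescence intensity read-out.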

[10] = biological target: Glucocorticoid receptor (Homo sapiens) (UniProt P04150); assay: qHTS assay to identify small molecule antagonists of the glucocorticoid receptor (GR) signaling pathway (AID 720692; active means well fitted inhibition curve with a large enough effect in the signal ratio in the repeat runs, not every such curve was filed as active; inconclusive means weak or mixed curves, or effect the other way; inactive means no such curve, though single readings can be large or run the other way; the % refers to the signal ratio; further: potency means the concentration at half of the fitted maximal effect)
How it was run: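 Read-out: beta-lactamase FRET substrate fluorescence, 2 h at room temperature, in HeLa cells stably carrying a GRE-driven bla reporter. Compounds were co-incubated with 5 nM dexamethasone agonist (final) for 18 h at 37 C.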

Measured: Potency

Sequence of Glucocorticoid receptor (Homo sapiens) (P04150 whole entry, looked up): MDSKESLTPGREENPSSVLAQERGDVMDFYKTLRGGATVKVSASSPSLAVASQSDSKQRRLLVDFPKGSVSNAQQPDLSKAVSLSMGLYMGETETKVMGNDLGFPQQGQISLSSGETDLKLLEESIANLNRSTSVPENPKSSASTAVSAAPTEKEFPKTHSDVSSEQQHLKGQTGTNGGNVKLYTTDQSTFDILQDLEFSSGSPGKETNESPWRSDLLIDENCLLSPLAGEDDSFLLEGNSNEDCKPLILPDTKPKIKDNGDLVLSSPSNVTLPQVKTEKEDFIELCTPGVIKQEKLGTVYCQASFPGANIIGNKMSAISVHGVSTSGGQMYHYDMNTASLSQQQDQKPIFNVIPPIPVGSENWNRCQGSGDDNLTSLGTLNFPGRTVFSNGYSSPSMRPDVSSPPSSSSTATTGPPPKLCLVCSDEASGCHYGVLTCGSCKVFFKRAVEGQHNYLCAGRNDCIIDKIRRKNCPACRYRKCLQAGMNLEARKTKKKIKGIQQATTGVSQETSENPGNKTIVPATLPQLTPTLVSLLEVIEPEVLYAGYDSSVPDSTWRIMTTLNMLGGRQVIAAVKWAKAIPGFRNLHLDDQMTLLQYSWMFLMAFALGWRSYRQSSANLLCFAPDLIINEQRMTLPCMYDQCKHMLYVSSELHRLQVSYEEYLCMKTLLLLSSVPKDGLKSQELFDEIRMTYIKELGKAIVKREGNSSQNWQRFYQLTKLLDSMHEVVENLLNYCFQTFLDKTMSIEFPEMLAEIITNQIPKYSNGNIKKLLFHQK

Cc1cccc(C)c1N(CCCc1cccnc1)C(=O)C(C)N (stereo not given)
inactive: all assays above

CCOC(=O)C1=C[C@@H](OC(CC)CC)[C@H](NC(C)=O)[C@@H](N)C1
inactive: all assays above

CO/N=C(\C(=O)N[C@@H]1C(=O)N2C(C(=O)OCOC(=O)C(C)(C)C)=C(/C=C\c3scnc3C)CS[C@H]12)c1csc(N)n1
inactive: all assays above

NCCCC[C@H](NC(=O)[C@@H]1CCCN1C(=O)[C@@H]1CSSC[C@H](N)C(=O)N[C@@H](Cc2ccccc2)C(=O)N[C@@H](Cc2ccccc2)C(=O)N[C@@H](CCC(N)=O)C(=O)N[C@@H](CC(N)=O)C(=O)N1)C(=O)NCC(N)=O
inactive: all assays above

Cc1onc(-c2ccccc2)c1C(=O)N[C@@H]1C(=O)N2[C@@H]1SC(C)(C)[C@@H]2C(=O)O
inactive: all assays above

CN1CCN(C(c2ccccc2)c2ccc(Cl)cc2)CC1 (stereo not given)
inactive: all assays above

Nc1nc2c(c(=O)[nH]1)N(C=O)C(CNc1ccc(C(=O)N[C@@H](CCC(=O)O)C(=O)O)cc1)CN2 (stereo not given in full)
inactive: all assays above

CCOC(=O)Cc1cccc(-c2cc(CCCCCCc3ccc(O[C@H]4O[C@H](COC(C)=O)[C@@H](OC(C)=O)[C@H](OC(C)=O)[C@@H]4OC(C)=O)c(-c4cccc(CC(=O)OCC)c4)c3)ccc2O[C@H]2O[C@H](COC(C)=O)[C@@H](OC(C)=O)[C@H](OC(C)=O)[C@@H]2OC(C)=O)c1
not listed: [10]
inactive: all other assays above

C/C1=C2N=C(/C=C3N=C(/C(C)=C4\[N-][C@@](C)([C@@H]5N=C1[C@](C)(CCC(=O)NCC(C)OP(=O)(O)O[C@H]1[C@@H](O)[C@@H](n6cnc7cc(C)c(C)cc76)O[C@@H]1CO)[C@H]5CC(N)=O)[C@@](C)(CC(N)=O)[C@@H]4CCC(N)=O)[C@@](C)(CC(N)=O)[C@@H]\3CCC(N)=O)C(C)(C)[C@@H]/2CCC(N)=O.CC(=O)O.[Co] (stereo not given in full)
inactive: all assays above

CC(=O)OCC(=O)[C@@]1(O)[C@H](C)C[C@H]2[C@@H]3C[C@H](F)C4=CC(=O)C=C[C@]4(C)[C@H]3[C@@H](O)C[C@@]21C
active: [9] 0.0268 µM [inconclusive]
not listed: [10]
inactive: all other assays above

CC(=O)N(CC(C)C(=O)O)c1c(I)cc(I)c(N)c1I (stereo not given)
inactive: all assays above

COc1cc2c(cc1OC)CC(=O)N(CCCN(C)C[C@H]1Cc3cc(OC)c(OC)cc31)CC2
not listed: [10]
inactive: all other assays above

COC(=O)[C@@H](N)CS
inactive: all assays above

Cc1cccc(C)c1NC(=O)NC1=CCCN1C
inactive: all assays above

CCCCCCCCCCCCCCCC(=O)OCC(COC(=O)CCCCCCCCCCCCCCC)OC(=O)CCCCCCCCCCCCCCC
inactive: all assays above

C[C@]12CCC(=O)C[C@@H]1CC[C@@H]1[C@@H]2CC[C@]2(C)C=CC[C@@H]12
inactive: all assays above

CC(=O)O[C@H]1C[C@@]2(C)[C@@H](C[C@@H](O)[C@H]3[C@@]4(C)CC[C@@H](O)[C@@H](C)[C@@H]4CC[C@@]32C)/C1=C(\CCC=C(C)C)C(=O)O
inactive: all assays above

CC(C)(C)c1ccc(CN2CCN(C(c3ccccc3)c3ccc(Cl)cc3)CC2)cc1 (stereo not given)
not listed: [10]
inactive: all other assays above

CCCCCCCCCCCCCCCCCC[N+](C)(C)CCC[Si](OC)(OC)OC
inactive: all assays above

CO[C@H]1C=CO[C@@]2(C)Oc3c(C)c(O)c4c(O)c(c(/C=N/N5CCN(C6CCCC6)CC5)c(O)c4c3C2=O)NC(=O)/C(C)=C\C=C[C@H](C)[C@H](O)[C@@H](C)[C@@H](O)[C@@H](C)[C@H](OC(C)=O)[C@@H]1C
active: [10] 21.3 µM
inactive: all other assays above

CC[C@H](C)CCCCC(=O)N[C@@H](CCN)C(=O)N[C@H](C(=O)N[C@@H](CCN)C(=O)N[C@H]1CCNC(=O)[C@H]([C@@H](C)O)NC(=O)[C@H](CCN)NC(=O)[C@H](CCN)NC(=O)[C@H](CC(C)C)NC(=O)[C@@H](CC(C)C)NC(=O)[C@H](CCN)NC1=O)[C@@H](C)O (X2-[Dab]T[Dab][Dab][Dab][dL]L[Dab][Dab]T; lactam 4-C)
not listed: [10]
inactive: all other assays above

CCCCCCCCCCCCCCCCSCC(COC)COP(=O)([O-])OCC[N+](C)(C)C (stereo not given)
active: [10] 23.9 µM
inactive: all other assays above
